The values below come from PubChem BioAssay (NCATS).

The target in assay [1] is Cytochrome P450 3A4 (Homo sapiens) (UniProt P08684). Put plainly: qHTS Assay for Inhibitors and Substrates of Cytochrome P450 3A4 (AID 884). Also: nearly all actives have a fitted effect of over 50% in size. Also: potency is read from the fitted curve at half-maximal effect. Conditions: recombinant CYP3A4, Luciferin-PPXE luminescence; series mostly up to 57.1 µM. Summed up: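 Luminescent readout of luciferin produced by CYP3A4 (20 nM) dealkylation of Luciferin-PPXE, 25 uM (its KM). NADPH-driven reaction ran 60 min at RT after 10 min compound preincubation; data scaled to 57 uM ketoconazole as 100% inhibition.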
Cytochrome P450 3A4 (Homo sapiens), sequence (P08684 whole entry, looked up): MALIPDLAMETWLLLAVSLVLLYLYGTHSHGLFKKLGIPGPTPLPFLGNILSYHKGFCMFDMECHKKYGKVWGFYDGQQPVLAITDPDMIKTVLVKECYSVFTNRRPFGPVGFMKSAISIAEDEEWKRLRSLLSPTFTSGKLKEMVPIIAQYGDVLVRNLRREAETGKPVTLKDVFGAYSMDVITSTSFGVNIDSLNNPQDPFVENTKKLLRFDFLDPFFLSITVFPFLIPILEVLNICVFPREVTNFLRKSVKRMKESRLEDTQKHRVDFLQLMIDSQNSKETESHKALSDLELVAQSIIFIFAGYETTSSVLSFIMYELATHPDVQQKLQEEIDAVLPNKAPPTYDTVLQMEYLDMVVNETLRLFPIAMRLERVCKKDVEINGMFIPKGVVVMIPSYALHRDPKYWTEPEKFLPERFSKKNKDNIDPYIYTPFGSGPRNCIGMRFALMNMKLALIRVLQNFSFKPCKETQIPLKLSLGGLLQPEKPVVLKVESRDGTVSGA
On the technique in general: Quantitative high-throughput screening tests each substance at several concentrations.

Assay [2] can be described thus: Confirmation and Secondary Assay for Modulators of Hemoglobin Beta Chain Splicing at IVS2 654 locus (AID 910).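 Also: HeLa cells stably carrying EGFP split by mutant beta-globin IVS2-654 intron.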 Conditions: HeLa EGFP-654 splicing reporter, GFP fluorescence, 48 h; series mostly up to 46.1 µM. Summed up: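 HeLa cells stably expressing EGFP interrupted by β-globin IVS2-654 intron, seeded overnight in Opti-MEM/2% FCS, then treated 2 days at 37 °C. Restored splicing read as total peak GFP intensity per well by laser scanning cytometry (488 nm excitation, 500–520 nm emission); 500 nM antisense PNA as control.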

Assay [3] can be described thus: Confirmation and Secondary Assay for Modulators of Hemoglobin Beta Chain Splicing at IVS2 705 locus (AID 930).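 Also: HeLa cells stably expressing the EGFP-705 splicing reporter; GFP fluorescence per well restored by corrected splicing of the IVS2-705 intron in EGFP.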 Conditions: HeLa EGFP-705 splicing reporter, GFP fluorescence, 48 h; series mostly up to 46.1 µM. Summed up:
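Stable HeLa line with EGFP disrupted by mutant beta-globin intron 2 (705). Overnight attachment, then 2 days of compound at 37C, 5% CO2. Signal: peak GFP intensity summed over objects 5-250 µm.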

In assay [4] the target is Cytochrome P450 3A4 (Homo sapiens) (UniProt P08684). Put plainly: qHTS Assay for Activators of Cytochrome P450 3A4 (AID 885). Also: nearly all actives have a fitted effect of over 65% in size. Also: potency is read from the fitted curve at half-maximal effect. The conditions noted are these: recombinant CYP3A4, Luciferin-PPXE luminescence, 60 min; series mostly up to 57.1 µM. Summed up: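 Luminescent readout of luciferin formed from 25 uM Luciferin-PPXE (KM level) by 20 nM CYP3A4 in 200 mM KPO4, with 60 min NADPH-driven reaction at room temperature after 10 min compound exposure. Ketoconazole (57 uM) defined 100% inhibition.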

Assay [5] concerns the target Cytochrome P450 2C19 (Homo sapiens) (UniProt P33261). Put plainly: qHTS Assay for Inhibitors and Substrates of Cytochrome P450 2C19 (AID 899). Also: nearly all actives have a fitted effect of over 60% in size. Also: potency is read from the fitted curve at half-maximal effect. The conditions noted are these: recombinant CYP2C19, luciferin-H EGE luminescence; series mostly up to 57.1 µM. An outline of the steps: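 5 nM human CYP2C19 with 10uM Luciferin-H EGE (at KM) in 50mM KPO4, compound preincubated 10 min at 37C, then NADPH regeneration for 60 min at 37C. Luciferin read by luminescence after detection reagent; normalized to 57uM ketoconazole as full inhibition.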

In assay [6] the target is Cytochrome P450 2D6 (Homo sapiens) (UniProt P10635). Briefly: qHTS Assay for Inhibitors and Substrates of Cytochrome P450 2D6 (AID 891). Also: potency is read from the fitted curve at half-maximal effect; nearly all actives have a fitted effect of over 60% in size. Conditions: recombinant CYP2D6, luciferin-ME EGE luminescence; series mostly up to 57.1 µM. An outline of the steps: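 Luminescent read-out of luciferin formed by 5 nM human CYP2D6 demethylating 30 uM Luciferin-ME EGE (Km level) over 60 min at room temperature after NADPH regeneration addition. Data normalized to full inhibition by 1.43 uM quinidine.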
Cytochrome P450 2D6 (Homo sapiens), sequence (P10635 whole entry, looked up): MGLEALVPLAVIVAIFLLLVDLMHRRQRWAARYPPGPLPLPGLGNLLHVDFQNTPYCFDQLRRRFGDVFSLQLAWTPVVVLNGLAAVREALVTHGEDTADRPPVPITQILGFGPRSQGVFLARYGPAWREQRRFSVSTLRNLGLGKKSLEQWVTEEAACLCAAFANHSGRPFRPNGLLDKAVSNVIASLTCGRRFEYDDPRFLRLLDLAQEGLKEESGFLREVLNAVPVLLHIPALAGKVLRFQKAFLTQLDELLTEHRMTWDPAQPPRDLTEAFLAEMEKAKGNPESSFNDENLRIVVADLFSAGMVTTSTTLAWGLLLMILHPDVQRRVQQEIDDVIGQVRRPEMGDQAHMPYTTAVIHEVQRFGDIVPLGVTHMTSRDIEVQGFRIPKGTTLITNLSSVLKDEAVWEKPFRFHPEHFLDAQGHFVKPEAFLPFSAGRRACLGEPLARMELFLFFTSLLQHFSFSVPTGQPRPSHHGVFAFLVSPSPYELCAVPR

A number with no mark means an inactive call. Results filed as inconclusive are left out. A call without a number means that no potency is given here. The source made the active and inactive calls. Calls follow the shape of the dose curve; as a rule, active = well fitted curve in the direction sought with a large enough effect; inconclusive = small, poorly fitted or top-dose-only effect, or another doubt; inactive = no such curve, though single readings can be large; an effect the other way counts as inactive or inconclusive.

Cytochrome P450 2C19 (Homo sapiens), sequence (P33261 whole entry, looked up): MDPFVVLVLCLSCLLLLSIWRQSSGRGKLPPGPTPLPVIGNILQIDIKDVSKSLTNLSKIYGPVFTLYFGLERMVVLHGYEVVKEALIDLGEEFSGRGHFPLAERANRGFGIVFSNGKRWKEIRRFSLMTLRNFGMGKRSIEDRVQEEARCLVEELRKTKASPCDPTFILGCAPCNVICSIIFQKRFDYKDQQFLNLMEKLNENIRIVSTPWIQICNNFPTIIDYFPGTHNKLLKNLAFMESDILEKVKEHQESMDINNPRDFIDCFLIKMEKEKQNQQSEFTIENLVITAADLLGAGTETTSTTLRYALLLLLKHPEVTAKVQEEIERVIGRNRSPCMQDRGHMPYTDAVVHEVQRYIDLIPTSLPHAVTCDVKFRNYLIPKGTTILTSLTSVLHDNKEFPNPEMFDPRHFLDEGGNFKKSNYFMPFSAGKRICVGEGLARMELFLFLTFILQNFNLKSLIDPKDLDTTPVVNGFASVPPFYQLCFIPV

For the molecule `COc1cc2c(cc1OC)[C@@H]1C(=O)c3ccc(OC)c(CC=C(C)C)c3OC1CO2` (stereo partly specified), the Potency in assay [1] is 3.16 µM (active). The Potency entry in assay [2] is “inactive”. In addition, in assay [3], the outcome was inactive.
For `CC(C)C(C)/C=C/C(C)C1CCC2C3=CCC4CC(=O)CC[C@@]4(C)C3CC[C@]21C` (stereo partly specified), the Potency result in assay [1] was “inactive”. Besides, the Potency in assay [4] was 25.1 µM (active).
Take `O=C1CC[C@]2(O)C3Cc4ccc(O)c5c4C2(CCN3CC2CC2)C1O5` (stereo partly specified): the Potency result in assay [1] and in assay [2] was “inactive” throughout. For the same molecule, in assay [3], the outcome was inactive.
For the molecule `COC(=O)/C(C)=C\CC12OC(C)(C)C3CC(C=C4C(=O)c5c(OC)c6c(c(CC=C(C)C)c5OC431)OC(C)(CCC=C(C)C)C=C6)C2=O` (stereo unspecified), in assay [1], the Potency was 3.16 µM (active). Moreover, the Potency result in assay [4] and in assay [2] was “inactive” throughout. Besides, the molecule was called inactive in assay [3].
In the case of `CC(C)=CCCC1(C)C=Cc2c(O)c3c(c(CC=C(C)C)c2O1)OC12C(CC4CC1C(C)(C)OC2(C/C=C(/C)C(=O)O)C4O)C3=O` (stereo unspecified), the Potency entry in assay [1] and in assay [2] was “inactive” in each case. Further, the molecule was classed as inactive in assay [3].
Regarding `CC(=O)Oc1ccc(/C=C/c2cc(OC(C)=O)cc(OC(C)=O)c2)cc1`, the Potency in assay [1] was 10 µM (active). Moreover, the Potency entry in assay [4] and in assay [2] was “inactive” throughout. For the same molecule, the call in assay [3] was inactive.
Take `COC(=O)NC/C=C\c1nc(CC/C=C\C(=O)O[C@H]2C[C@H]3CC(=O)O[C@@H](/C=C\CC(C)C)C[C@@H]4CC[C@H](C)[C@H](C[C@@H](OC)C[C@H](C2)O3)O4)co1`: the Potency in assay [1] is 5.01 µM (active). For the same molecule, in assay [4], the activity change, positive = activation is -81.2% [at 11.4 µM]. In addition, in assay [5], the activity, negative = inhibition was 68.9% [at 11.4 µM].
Consider `CC(=O)Oc1ccc2c(c1)CCC1C2CC[C@]2(C)C(OC(C)=O)CCC12` (stereo partly specified), for which, in assay [4], the Potency result is “inactive”.
Consider `CCC(C)C(=O)OC1C[C@@]2(C)C(c3ccoc3)OC(=O)CC23OC2(C)OC34C(OC(=O)C(C)C)[C@]3(O)C(OC(=O)C5(C)OC5C)[C@]5(C)CC3(O)[C@](C)(C5CC(=O)OC)C14O2` (stereo partly specified), for which, in assay [1], the Potency is 2.51 µM (active). The Potency entry in assay [4] and in assay [2] was “inactive” each time. Moreover, the outcome in assay [3] was inactive.
Consider `COc1ccc2[nH]c(C(=O)c3ccccc3)cc2c1`, for which the Potency in assay [1] was 7.94 µM (active). The Potency result in assay [4] is “inactive”.
As to `CCC1C(=O)OC[C@H]1Cc1cncn1C` (stereo partly specified), in assay [1], the Potency was 20 µM (active). Besides, the Potency entry in assay [2] is “inactive”. Moreover, the molecule was called inactive in assay [3].
Turning to `CN(C)C1C(=O)C(C(N)=O)=C(O)[C@@]2(O)C(=O)C3=C(O)c4c(O)cccc4[C@](C)(O)C3C(O)C12` (stereo partly specified), the Potency entry in assay [1] and in assay [2] was “inactive” in each case. Also, the call in assay [3] was inactive.
As to `COc1ccc(-c2oc3cc(OC)ccc3c(=O)c2O)cc1`, in assay [1], the Potency was 12.6 µM (active). The Potency entry in assay [4] was “inactive”.
With `COc1ccc2c(c1)CN([C@H](C)[C@@H]1CC[C@@H]3[C@H]4CC[C@H]5C[C@@H](O)CC[C@@]5(C)[C@H]4CC[C@]31C)CO2`, in assay [1], the activity change, negative = inhibition is 321% [at 11.4 µM]. Further, the Potency in assay [4] is 3.98 µM (active); in assay [6], 3.16 µM (active).
With `C[C@@]12CC[C@@H]3[C@@H](CC[C@H]4C[C@@H](O)CC[C@]43C)[C@H]1CC[C@@H]2c1cc(C(F)(F)F)n[nH]1`, in assay [1], the activity change, negative = inhibition was 103% [at 11.4 µM]. Also, the Potency in assay [4] and in assay [5] was 2.51 µM (active) each time.
Consider `Cc1ccc2oc(-c3ccccc3)cc(=O)c2c1`, for which, in assay [1], the Potency is 10 µM (active). Moreover, the Potency result in assay [4] is “inactive”.
With `COc1cc2c(cc1OC)[C@@H]1C(=O)c3ccc4c(c3OC1CO2)CC(C(C)C)O4` (stereo partly specified), the Potency in assay [1] was 25.1 µM (active). Besides, the Potency result in assay [4] and in assay [2] was “inactive” throughout. Further, the molecule was classed as inactive in assay [3].
Regarding `CCN(CC)c1ccc2c(C)cc(=O)oc2c1`, in assay [4], the Potency result is “inactive”.
For `CC(=O)OCC(=O)[C@@]1(O)CCC2C3CC[C@H]4CC(O)CC[C@@]4(C)C3C(=O)C[C@]21C` (stereo partly specified), the Potency in assay [1] was 12.6 µM (active). The Potency result in assay [4] is “inactive”.
With `CC(C)CCCC1(C)C=Cc2c(O)c3c(c(CCC(C)C)c2O1)OC12C(CC4CC1C(C)(C)OC2(CCC(C)C(=O)O)C4O)C3=O` (stereo unspecified), the Potency entry in assay [1] and in assay [2] was “inactive” throughout. Besides, in assay [3], the result was inactive.
`COC(=O)[C@@H]1C[C@H]2CC[C@H](O)C[C@H]2N1CC1CC1`: in assay [4], the Potency entry was “inactive”.
